The whole screen tested about 16,000 compounds, of which about 2,600 (16%) were called active. Roughly 20% stayed inconclusive and do not appear here. Calls follow the shape of the dose curve; as a rule, active = well fitted curve in the direction sought with a large enough effect; inconclusive = small, poorly fitted or top-dose-only effect, or effect the other way; inactive = no such curve, though single readings can be large or run the other way. Not all results are given here.
% is scaled to controls: 0 for no effect and ±100 for the full control effect.

The target in the assay is Cytochrome P450 2D6 (Homo sapiens) (UniProt P10635). Description: Cytochrome panel assay with activity outcomes. The conditions noted are these: recombinant CYP, pro-luciferin dealkylation, luminescence, p450-cyp2d6; series mostly up to 57.1 µM.
Sequence of Cytochrome P450 2D6 (Homo sapiens) (P10635 whole entry, looked up): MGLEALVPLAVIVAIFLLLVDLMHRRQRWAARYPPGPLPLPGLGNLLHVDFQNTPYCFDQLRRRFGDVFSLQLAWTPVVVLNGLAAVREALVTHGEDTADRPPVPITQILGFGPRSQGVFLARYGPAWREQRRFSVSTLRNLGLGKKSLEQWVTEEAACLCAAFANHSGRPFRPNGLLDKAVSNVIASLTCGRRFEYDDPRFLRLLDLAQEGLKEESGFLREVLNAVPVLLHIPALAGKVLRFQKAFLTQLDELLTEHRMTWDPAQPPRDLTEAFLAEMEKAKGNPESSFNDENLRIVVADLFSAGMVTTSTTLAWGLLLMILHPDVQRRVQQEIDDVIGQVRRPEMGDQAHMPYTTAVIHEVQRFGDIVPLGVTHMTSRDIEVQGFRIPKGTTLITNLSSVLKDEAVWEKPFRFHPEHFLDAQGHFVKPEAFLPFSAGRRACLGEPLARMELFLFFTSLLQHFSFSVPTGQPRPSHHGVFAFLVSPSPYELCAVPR
As a reminder, the AC50 is the midpoint of the concentration-response curve, whichever way the signal moves. With `COC(=O)[C@H](CCSC)NC(=O)NCc1ccccc1F`, the AC50 result was “inactive”.
For the compound `COc1ccc(C(C(=O)NC2CCCC2)N(C(=O)c2snc(-c3ccc(F)cc3)c2N)c2ccccc2)cc1` (configuration not stated), the AC50 result was “inactive”.
As for `CC(=O)OC[C@@H]1O[C@@H](O/N=C2/C[C@@H](O)[C@@H](O)[C@@H]3[C@@H]4C(=O)N(c5cccc(Oc6ccccc6)c5)C(=O)[C@H]4CC[C@H]23)[C@H](OC(C)=O)[C@H](OC(C)=O)[C@@H]1OC(C)=O`, the activity, negative = inhibition was 0.346% [at 11.4 µM] (inactive).
Still for that read-out and setting: with `Nc1nc(=O)c2[nH]cnc2n1O` the figure was -6.92% [at 11.4 µM] (inactive); with `O=C(O)CCc1nc(-c2ccccc2-n2cccc2)no1`, -11.8% [at 11.4 µM] (inactive).
With `N#CCCn1c(=O)c(-c2ccc(F)cc2)nc2cnc(OCc3ccccc3)nc21`, the AC50 entry is “inactive”.
As for `CCOC(=O)N1CCN(c2c(-c3ccccc3)c3cc(Cl)ccc3[nH]c2=O)CC1`, the AC50 was 0.355 µM (active).
As for `CCc1ccc(-c2cc(C(F)(F)F)n3nc(C(=O)Nc4cnn(Cc5ccccc5C)c4)cc3n2)s1`, the AC50 entry was “inactive”.
For the compound `CCN(CC)C(=O)Cn1cc(/C=C(\C#N)C(=O)N2CCN(c3ccccc3)CC2)c2ccccc21`, the AC50 result is “inactive”.
In the case of `COc1cccc(/C=N/Nc2nc(N3CCCC3)nc(N3CCCC3)n2)c1O`, the AC50 entry is “inactive”.
On to `O=c1n(-c2ccccc2)c(=O)n2n1CC[C@H]1/C(=N\OCc3ccccc3)[C@H]3O[C@@H]3[C@@H](O)[C@@H]12`, for which the activity, negative = inhibition is 10.4% [at 11.4 µM] (inactive).
Regarding `O=S(=O)(c1ccccc1)N1CCC2(CC1)CN(c1ncccn1)C2`, the AC50 entry is “inactive”.
For `O=C1Nc2ccccc2C1=Nc1cccc2ncccc12`, the activity, negative = inhibition was -4.91% [at 11.4 µM] (inactive).
As to `CCOC(=O)C1=NNC2(c3ccc(Cl)cc3)C(=O)N(c3cc(C)cc(C)c3)C(=O)C12` (configuration not stated), the AC50 entry was “inactive”.
For the compound `C[C@H](C(=O)c1ccncc1)c1ccccn1`, the activity, negative = inhibition was -3.93% [at 11.4 µM] (inactive).
As for `Cc1nc(Cl)c(C#N)cc1-c1ccccc1`, the AC50 entry was “inactive”.
As for `N#Cc1cccc(-c2cc(NCc3cccnc3)ncn2)c1`, the AC50 entry is “inactive”.
In the case of `COc1ccc(C(NC(=O)c2ccc(-c3ccccc3)cc2)c2ccccc2)cc1` (configuration not stated), the AC50 result is “inactive”.
As for `CC(=O)Nc1ccc(C(=O)NNC(=O)CCc2ccccc2)cc1`, the AC50 result was “inactive”.
With `CCOC(=O)N1CCC(NC(=O)CCC(=O)N2CCOc3ccccc32)CC1`, the AC50 entry was “inactive”.
Regarding `COCCN1C(=O)c2ccccc2C(C(=O)Nc2ccc3c(c2)OCCO3)C1c1ccc(F)cc1` (configuration not stated), the AC50 result was “inactive”.
As to `CC(C)CC(C(=O)NCC1CCCO1)N(C(=O)Cn1nnc(-c2ccc(F)cc2)n1)c1ccccc1F` (configuration not stated), the half-maximal activity concentration (AC50) was 20 µM (active).
Consider `Nc1[nH]n2c(=O)c3c(nc2c1N=Nc1ccccc1)CCCC3`, for which the AC50 entry is “inactive”.
Take `Cc1nc2cc(NC(=O)CSc3nc4c(C)cccc4cc3C#N)ccc2s1`: the AC50 result was “inactive”.
Consider `Cc1cc(C)n(C(=O)c2cc3c(s2)CCCC3)n1`, for which the AC50 entry was “inactive”.
For the compound `CC1CCCCN1c1cc(C#N)c(C#N)cc1[N+](=O)[O-]` (configuration not stated), the AC50 result was “inactive”.
On to `CN(/C=C/C(=O)C(F)(F)F)Cc1ccccc1`, for which the AC50 entry was “inactive”.
On the same count and under the same terms, with `COc1ccccc1CNCc1cccs1` the figure was 0.794 µM (active); with `Fc1ccc(-c2csc(N3CCC(c4ccccc4)C3)n2)cc1` (configuration not stated), “inactive”; with `CCOC(=O)Cc1cc(=O)n2[nH]c(C)c(C#N)c2n1`, “inactive”.
`Cc1ccc(NC(=O)/C(=C\c2cccnc2)NC(=O)c2ccco2)cc1`: the AC50 entry was “inactive”.
For the compound `O=C(Oc1ccc2c(c1)CN(Cc1ccccc1)CO2)c1ccccc1`, the half-maximal activity concentration (AC50) is 0.501 µM (active).
As to `CCN(C(=O)c1cnc(N2CCN(c3ncccn3)CC2)c2ccccc12)c1cccc(Cl)c1`, the AC50 was 10 µM (active).
In the case of `COc1ccc(-c2csc3c2[N+]2=CCC=C2C3=O)cc1`, the AC50 is 3.16 µM (active).
Still for that read-out and setting: with `N[C@H](Cc1ccc(Cl)cc1)C(=O)O` the entry was “inactive”; with `CC1CN(C(NC(=O)C(C)(C)C)C(Cl)(Cl)Cl)CC(C)O1` (configuration not stated), “inactive”.
Turning to `Cc1ccc(C(=O)C(OC(=O)CNS(=O)(=O)c2ccccc2)c2ccccc2)cc1` (configuration not stated), the AC50 result is “inactive”.
Still for that read-out and setting: with `CCCCNC(=O)CCn1c(=S)[nH]c2cc3c(cc2c1=O)OCO3` the entry was “inactive”; with `Oc1ccccc1C1Nc2cccc3cccc(c23)N1`, 10 µM (active).
In the case of `CN(C)c1ccc(-c2nccc(NCc3ccccc3)n2)cc1`, the AC50 is 3.16 µM (active).
As for `Cc1cc2c(nc1C)CCCN2C[C@@H](O)CN1CCN(C)CC1`, the activity, negative = inhibition was -5.57% [at 11.4 µM] (inactive).
With `Cc1ccc(C(=O)NC(=S)N2CC(C)OC(C)C2)cc1[N+](=O)[O-]` (configuration not stated), the AC50 entry was “inactive”.
For the compound `COC(=O)[C@H]1C[C@@H]1[C@H](NC(=O)c1ccccc1)c1ccccc1`, the AC50 entry is “inactive”.
On to `CN(Cc1ccco1)c1ncnc2ccc(-c3cccnc3)cc12`, for which the AC50 was 2 µM (active).
Consider `O=C(c1cc(C(F)(F)F)cc(C(F)(F)F)c1)N1CCC2(CC1)CN(Cc1ccncc1)C2`, for which the AC50 entry was “inactive”.
`O=C(NCC1CCCO1)c1cc(-c2ccc(Cl)cc2Cl)on1` (configuration not stated): the AC50 result is “inactive”.
As to `O=C(NCCN1CCN(C(=O)c2cc3ccccc3oc2=O)CC1)c1cc2ccccc2oc1=O`, the AC50 entry is “inactive”.
In the case of `CCN1CCc2nc(NC(=O)CC(c3ccccc3)c3ccccc3)sc2C1`, the concentration at half-maximal activity (AC50) is 0.316 µM (active).
On to `Nc1ccccc1S(N)(=O)=O`, for which the activity, negative = inhibition is -5.43% [at 25.6 µM] (inactive).
As for `Cn1cccc1C(=O)N1CCC2(CC1)CCN(c1ccccn1)CC2`, the AC50 entry is “inactive”.
With `Cc1ccccc1Oc1ccc(-c2nc(N)nc(N)n2)cc1`, the AC50 entry is “inactive”.
With `Cc1ccc(S(=O)(=O)Oc2ccc(C3C4=C(CCCC4=O)OC4=C3C(=O)CCC4)cc2)cc1`, the AC50 is 7.94 µM (active).
As to `CN1CCN(c2ncc3nc(-c4cn(C)c5ccccc45)c(=O)n(C)c3n2)CC1`, the AC50 entry was “inactive”.
Same read-out and setting: with `COc1ccc(NC(=O)N2CCC3(CC2)CCN(S(C)(=O)=O)CC3)cc1` the entry was “inactive”; with `N#CCCn1c(=O)c(-c2cccs2)nc2cnc(Nc3ccccc3)nc21`, “inactive”.
Turning to `Cc1nnc(SCc2nc(N)nc(Nc3ccccc3)n2)s1`, the AC50 entry is “inactive”.
For the compound `CCNc1ncc2nc(C)c(=O)n(Cc3cccs3)c2n1`, the AC50 result is “inactive”.
Same read-out and setting: with `O=C(O)C1CCCN1C(=O)OCc1ccccc1` (configuration not stated) the entry was “inactive”.
Consider `CCS(=O)(=O)N1CCC(C(=O)NCCCOC)CC1`, for which the AC50 result was “inactive”.
`CCN1C(=O)[C@H]2[C@H]3[C@H](O)[C@H](O)C/C(=N/OCC[C@H]4C=C[C@H](OC(C)=O)[C@@H](COC(C)=O)O4)[C@@H]3CC[C@@H]2C1=O`: the activity, negative = inhibition was -11.1% [at 11.4 µM] (inactive).
For `Cc1cc(-c2cccc([N+](=O)[O-])c2)nc2ccc3ccccc3c12`, the AC50 result is “inactive”.
As for `COc1ccc(C(=O)N2CCC3(CCCN(Cc4ccccc4)C3)CC2)cc1`, the concentration at half-maximal activity (AC50) was 7.94 µM (active).
As to `NC(=O)C1(N2CCCCC2)CCN(C(=S)Nc2ccc(Cl)cc2)CC1`, the AC50 entry was “inactive”.
On to `CCOc1cc(CNCCO)cc(Br)c1OCc1ccccc1Cl`, for which the AC50 is 4.47 µM (active).
Same read-out and setting: with `COc1ccc(CO/N=C/c2c(C)[nH]c(=O)[nH]c2=O)cc1` the entry was “inactive”.
For `CC(=O)COc1ccc2c(C)c(C)c(=O)oc2c1`, the AC50 result was “inactive”.
As for `Cc1ccc(OCC(O)Cn2c3ccccc3c3ccccc32)cc1` (configuration not stated), the AC50 was 6.31 µM (active).
In the case of `N#Cc1cccc(-c2nc3cnc(N4CCNCC4)nc3n(C3CC3)c2=O)c1`, the AC50 entry is “inactive”.
The same measure, in the same setting: with `COc1cccc(Cn2c(=O)c(-c3ccc(Cl)cc3)nc3cnc(N4CCN(C)CC4)nc32)c1` the entry was “inactive”.
In the case of `CN1C(=O)C[C@H](c2ccccc2)C1=O`, the AC50 entry is “inactive”.
As for `CN(C)Cc1ccccc1-c1nccc(N(C)C)n1`, the AC50 is 1 µM (active).
Consider `NCCSCCC(=O)O`, for which the activity, negative = inhibition is -2.86% [at 11.4 µM] (inactive).
In the case of `CN(C)c1ccc(-c2cncnc2NCCc2cnc[nH]2)cc1`, the AC50 is 5.01 µM (active).
Regarding `COc1cccc(-c2ccc3ncnc(NC4CCNCC4)c3c2)c1`, the AC50 entry is “inactive”.
As for `O=C1N=C(N2CCC(Cc3ccccc3)CC2)S/C1=C/c1cn[nH]c1-c1ccccc1`, the AC50 entry is “inactive”.
Consider `N[C@H](C(=O)O)c1cc(O)cc(O)c1`, for which the AC50 result was “inactive”.
Consider `C[N+]1(CCOc2ccc([N+](=O)[O-])cc2)CCOCC1`, for which the AC50 entry was “inactive”.
`Cc1ccc2nc(-c3ccc(NC(=O)Cc4cccs4)cc3)[nH]c2c1`: the AC50 entry is “inactive”.
As to `COC(=O)N1CCC[C@@]2(CCN(C(=O)Nc3cccc(F)c3)C2)C1`, the AC50 is 10 µM (active).
`CCOC(=O)N1CCN(C(=O)CN(C)S(=O)(=O)c2ccc3c(c2)C(C)(C)C(=O)N3C)CC1`: the AC50 result is “inactive”.
For the compound `CC(C)(C)C(=O)OCOC(=O)[C@@H]1N2C(=O)[C@@H](NC(=O)[C@H](N)c3ccccc3)[C@H]2SC1(C)C`, the AC50 result is “inactive”.
Consider `CC1CCN(C(=O)C2CCN(S(=O)(=O)c3cccc4nonc34)CC2)CC1`, for which the AC50 entry was “inactive”.
In the case of `Cc1ccccc1OCC(=O)NC(=S)Nc1ccc(N2CCOCC2)c(Cl)c1`, the AC50 entry was “inactive”.
With `O=c1cc(O)cc(/C=C\c2ccc(O)c(O)c2)o1`, the AC50 result is “inactive”.
With `O=C(NC1CCCCC1)C(c1cccs1)N(C(=O)C(F)(F)F)c1ccccc1` (configuration not stated), the AC50 was 10 µM (active).
`Cn1cccc1C(=O)N1CCC2(CC1)CCN(c1ccccc1)CC2`: the AC50 entry is “inactive”.
Turning to `COc1cccc(NC(=O)CSc2nc3ccccc3cc2Cc2ccccc2)c1`, the AC50 result was “inactive”.
On the same count and under the same terms, with `O=C(COc1ccc(Cl)cc1)Nc1ccc(N2CCN(C(=O)c3ccco3)CC2)cc1` the entry was “inactive”; with `CCOC(=O)C(Sc1ncnc2c1sc1nc(N3CCOCC3)c3c(c12)CCCC3)c1ccccc1` (configuration not stated), “inactive”.
On to `C/C(CC(=O)Nc1cc(Cl)ccc1Cl)=N\NC(N)=S`, for which the AC50 result is “inactive”.
In the case of `CCOC(=O)C1=C(O)/C(=C\c2ccc(OC)c(OC)c2)N=C1C`, the AC50 entry was “inactive”.
Turning to `COC(=O)Cn1cc(/C=N/NC(=O)c2ccc(C#N)cc2F)c2ccccc21`, the AC50 result was “inactive”.
Still for that read-out and setting: with `COc1ccc(-n2c(=O)c(-c3cccs3)nc3cnc(N4CCN(C)CC4)nc32)cc1` the entry was “inactive”.
Regarding `O=C(c1ccc(S(=O)(=O)N2CCCCCC2)cc1)N1CCC(CN2C(=O)c3cccc4cccc(c34)C2=O)CC1`, the AC50 entry is “inactive”.
As for `Cc1ccc(-c2nc(-c3nccc4ccccc34)oc2-c2ccccc2)cc1`, the activity, negative = inhibition is -9.6% [at 11.4 µM] (inactive).
On to `O=C(O)CN(CCOCCOCCN(CC(=O)O)CC(=O)O)CC(=O)O`, for which the AC50 result is “inactive”.
Take `CS(=O)(=O)N1CCC2(CC1)CN(c1ncccn1)C2`: the AC50 entry was “inactive”.
Consider `Cc1ccccc1Oc1ncnc2oc(-c3ccccc3)cc12`, for which the AC50 entry was “inactive”.
Same read-out and setting: with `O=S(=O)(c1ccccc1)N1CCC2(CC1)CN(Cc1nccs1)C2` the entry was “inactive”; with `Cc1ccc(CN2C(=O)CCC2C(=O)NCc2cccnc2)cc1` (configuration not stated), “inactive”.
On the same count and under the same terms, with `Cc1ccccc1C(=O)c1cccn1CC(=O)NCc1ccco1` the entry was “inactive”.
Still for that read-out and setting: with `Cc1cc(=O)oc(C)c1C(=O)NCc1cccnc1` the entry was “inactive”; with `COc1cc([C@H](O)C(=O)O)ccc1O`, “inactive”; with `CN1CCN(c2ncc3ncc(=O)n(CCC#N)c3n2)CC1`, “inactive”.
With `O=C(CCn1nc(-c2ccc(Cl)cc2)ccc1=O)N1CCOCC1`, the AC50 entry is “inactive”.
Turning to `CCN(C1CCCCC1)S(=O)(=O)c1ccc(S(=O)(=O)NCc2ccncc2)cc1`, the AC50 was 7.94 µM (active).
Consider `O=C(O)Cc1ccc2ocnc2c1`, for which the AC50 result is “inactive”.
